High-throughput results from PubChem BioAssay.
DT40 TDP1 CPT = growth inhibition of DT40 Tdp1-/-;hTDP1 cells with camptothecin (screen for TDP1 inhibitors); chicken DT40 Tdp1-/-;hTDP1 cells + 20 nM CPT, ATP luminescence, 48 h; Potency, µM (titrated, usually from 46.2 µM), without a hit: at the top dose activity change, negative = growth inhibition, hits mostly inhibitors; actives 12% (n = 420,000); also: nearly all actives have a fitted effect of over 55% in size
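Cell growth measured by CellTiter-Glo luminescence after a minimum 48 h, 37 C compound exposure with 20 nM CPT in Tdp1-knockout DT40 cells stably expressing hTDP1, seeded 400/well; qHTS titration format.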
TDP1 inh = inhibitors of human tyrosyl-DNA phosphodiesterase TDP1; recombinant TDP1, AlphaScreen DNA substrate cleavage; Potency, µM (series often up to 130 µM), without a hit: at the top dose activity change, negative = inhibition, hits mostly inhibitors; actives 0.28% (n = 350,000); also: nearly all actives have a fitted effect of over 40% in size
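Steps: enzyme plus compound, 15 min RT; add biotin/phosphotyrosine-FITC oligonucleotide (15 nM final), react 5 min; add donor/acceptor beads (10 ug/ml final), 10 min; read AlphaScreen. Tdp1 at 1 nM final.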
VDR inhibitor = blocks the human vitamin D receptor; actives 0.93% (n = 400,000); P11473; AID 504847; Potency, µM, for the others: max response, negative = inhibition, usual class: inhibitors; VDR-SRC2-3 peptide fluorescence polarization, 2 h
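Inhibition of the VDR/SRC2-3 peptide interaction is quantified by fluorescence polarization. Compounds (23 nl, pintool) incubate with the reagents for 2 hours at ambient room temperature.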
KAT2A inh = inhibitors of human GCN5L2 histone acetyltransferase; Q92830; GCN5L2 HAT assay, ThioGlo1 CoA-SH fluorescence; Potency, µM (series often up to 58.9 µM), without a hit: top-dose activity change, negative = inhibition, actives largely listed as inhibitors; actives 0.21% (n = 390,000); AID 504327
Target sequence (Q92830 whole entry, looked up): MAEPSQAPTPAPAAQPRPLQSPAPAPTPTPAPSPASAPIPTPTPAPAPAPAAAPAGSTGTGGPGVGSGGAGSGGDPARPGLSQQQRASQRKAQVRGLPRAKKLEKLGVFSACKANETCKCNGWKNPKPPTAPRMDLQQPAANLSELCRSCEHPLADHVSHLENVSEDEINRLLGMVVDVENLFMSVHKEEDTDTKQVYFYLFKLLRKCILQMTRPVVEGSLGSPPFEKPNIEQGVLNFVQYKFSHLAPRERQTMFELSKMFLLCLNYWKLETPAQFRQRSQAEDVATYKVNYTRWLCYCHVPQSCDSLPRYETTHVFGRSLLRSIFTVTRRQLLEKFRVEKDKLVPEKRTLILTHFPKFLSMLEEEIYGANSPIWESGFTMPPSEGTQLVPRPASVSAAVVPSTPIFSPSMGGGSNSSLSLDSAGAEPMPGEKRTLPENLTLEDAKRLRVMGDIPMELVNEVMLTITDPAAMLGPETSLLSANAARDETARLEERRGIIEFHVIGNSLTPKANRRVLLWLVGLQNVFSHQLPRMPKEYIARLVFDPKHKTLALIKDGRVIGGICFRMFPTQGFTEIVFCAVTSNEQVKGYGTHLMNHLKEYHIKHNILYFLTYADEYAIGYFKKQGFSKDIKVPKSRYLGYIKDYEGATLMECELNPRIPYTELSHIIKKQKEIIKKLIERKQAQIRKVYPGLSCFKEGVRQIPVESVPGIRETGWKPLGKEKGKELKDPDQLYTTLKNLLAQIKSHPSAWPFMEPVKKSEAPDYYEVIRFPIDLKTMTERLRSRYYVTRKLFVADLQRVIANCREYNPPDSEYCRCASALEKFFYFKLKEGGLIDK
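Titration-based screen in which CoA formation is detected via maleimide probe ThioGlo1 (50uM) turning fluorescent on thiol reaction; substrates H3(1-25) 75uM and acetyl-CoA 70uM, GCN5L2 20nM, 20 min incubation at room temperature.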
PLK1 PBD block = inhibitors of human PLK1 polo-box domain binding; Potency, µM, for the others: max response, negative = inhibition, actives largely listed as inhibitors; P53350; AID 720504; Plk1 PBD binding of FITC phosphopeptide, fluorescence polarization; actives 2.8% (n = 360,000); also: series mostly up to about 57 µM; nearly all actives have a fitted effect of over 65% in size
TDP1 cell noCPT = qHTS for Inhibitors of human tyrosyl-DNA phosphodiesterase 1 (TDP1): qHTS in cells in absence of CPT. actives 15% (n = 420,000). DT40 Tdp1-/- hTDP1 cells, no CPT, ATP luminescence, 48 h. Potency, µM (top dose mostly 46.2 µM), without a hit: at the highest dose activity change, negative = growth inhibition, usual class: inhibitors. AID 686978, 2013; also: nearly all actives have a fitted effect of over 55% in size
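Chicken DT40 Tdp1-/- cells stably complemented with human TDP1 were seeded at 400 cells/well with DMSO in place of 20 nM camptothecin. After compound pinning, cells grew at least 48 hr at 37 °C; viability read by CellTiter-Glo luminescence.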
Starred values were filed as active, the others as inactive; ? = inconclusive; . = no result shown; [ ] = remark or other dose. This is a sample that favours compounds with a hit; in the whole collection about 18% have one here. Calls follow the shape of the dose curve; as a rule, active = well fitted curve in the direction sought with a large enough effect; inconclusive = small, poorly fitted or top-dose-only effect, or another doubt; inactive = no such curve, though single readings can be large; an effect the other way counts as inactive or inconclusive. % is scaled to controls: 0 for no effect and ±100 for the full control effect; potency is read from the fitted curve at half-maximal effect.

SMILES | DT40 TDP1 CPT | TDP1 inh | VDR inhibitor | KAT2A inh | PLK1 PBD block | TDP1 cell noCPT
O=C1c2[nH]nc(-c3ccccc3O)c2C(c2cccc(O)c2)N1Cc1ccco1 (stereo not given) | ? | 10% | 8% | -7% | 2% | ?
Clc1cccc(Cc2c(C3CCCCC3)nc3ccc(Cl)cn23)c1 | ? | . | . | . | 3% | ?
Cc1cc(NC(=O)CSc2ncc(C(=O)Nc3ccccc3)c(=O)n2C)no1 | -3% | 8% | 4% | -13% | . | 1%
CC1CCN(C(=O)CSc2nc(C3CC3)nc3ccccc23)CC1 | ? | 13% | -12% | -9% | 1% | ?
Cc1ccc2nc(-c3ccccc3N)[nH]c2c1 | -25% | 0% | ? | -3% | 30µM* | ?
C=C(C)C1Cc2c(C)nn(-c3cccc4ccccc34)c2C1 (stereo not given) | 21µM* | -3% | -4% | -5% | -10% | ?
Cc1cc(N2CCOCC2)c(F)cc1C(=O)c1ccccc1 | 5% | -2% | 23% | 11% | 2% | -18%
COc1cccc(CCNC(=O)CC2C(=O)NCCN2Cc2ccc(C)o2)c1 (stereo not given) | -23% | 8% | -7% | -8% | -9% | 10%
COc1ccc(NS(=O)(=O)c2ccc(N3CCOCC3)c(N)c2)cc1 | 2.6µM* | 1% | 18% | -1% | 3% | 1.2µM*
COc1cc(/C=N/N2CCN(C3c4ccccc4-c4ccccc43)CC2)cc(OC)c1OC | 16µM* | 3% | 5% | -10% | -5% | 15µM*
O=C1C(F)=CC(COC(c2ccccc2)(c2ccccc2)c2ccccc2)OC1n1cc(F)c(=O)[nH]c1=O (stereo not given) | 1.6µM* | . | 45µM* | . | 6µM* | 1.5µM*
CCc1cccc2c(C(=O)CN3C(=O)N(C)C4(CCCCC4)C3=O)c[nH]c12 | 3.3µM* | 0% | -7% | -5% | -7% | 8.2µM*
COc1cc(-c2noc(C)c2C#Cc2ccc(N)cc2)cc(OC)c1OC | 0.82µM* | . | -9% | 0% | -2% | 0.52µM*
Cc1n[nH]c(C)c1Cc1c(F)cccc1Cl | ? | -1% | 0% | -7% | -23% | ?
C#CCOCCOCCOCCNc1nc(N2CCN(C(=O)CCCCCCCCCCNC(=O)[C@H](CCCCN)n3cc(CCO)nn3)CC2)nc(N2CCN(C(=O)CCCCCCCCCCNC(=O)[C@H](CCCN=C(N)N)n3cc(C[C@@H](C)CC)nn3)CC2)n1 | ? | 9% | 33% | -13% | 5% | ?
Cc1cc(Br)ccc1SCC(=O)NCC(c1ccco1)N1CCCCC1 (stereo not given) | 18µM* | . | -21% | 3% | -17% | ?
NC(=O)N[C@@H](CCC(=O)O)C(=O)O | 1% | . | . | . | . | -7%
O=c1c(CCc2ccccc2)nc2cnc(N3CCNCC3)nc2n1-c1ccccc1 | -27% | . | 3% | -15% | . | 5%
CCOC(=O)c1c(NC(=O)COC(=O)/C=C/c2ccco2)sc2c1CC(C)(C)NC2(C)C | ? | . | -5% | 2% | -10% | 5.8µM*
CCOc1ccc(C2C(C(=O)Nc3ccc(OC)cc3)=C(C)Nc3nc(SCc4ccc(Cl)cc4)nn32)cc1 (stereo not given) | -1% | -3% | 12% | 7% | . | -23%
COc1cccc(C=O)c1OCCN1C(=O)c2ccccc2C1=O | -25% | . | -16% | 4% | -2% | -20%
CC(=O)Nc1ccc(Nc2ncnc3sc4c(c23)CCCC4)cc1 | ? | -1% | -2% | -3% | . | ?
O=C(CCCCn1c(=O)c2ccccc2n(Cc2ccccc2Cl)c1=O)NCc1ccc2c(c1)OCO2 | ? | 3% | 24% | 0% | . | ?
Cc1ccc(N2C(=O)CS/C2=N\C(=S)Nc2ccccc2)cc1 | ? | . | 1% | 2% | 0% | 5.8µM*
CC1CCc2c(sc3nnn(Cc4cccc(C(=O)OC(C)C)c4)c(=O)c23)C1 (stereo not given) | -26% | -2% | 1% | 1% | . | -18%
SMILES | DT40 TDP1 CPT | TDP1 inh | VDR inhibitor | KAT2A inh | PLK1 PBD block | TDP1 cell noCPT
CC(C)c1c(O)ccc2c1CCC1[C@@](C)(C=O)CCC[C@@]21C (stereo not given in full) | ? | 11% | -5% | -16% | . | ?
O=C(NC(=S)NC1CCCCCCCCCCC1)c1cccnc1 | ? | 3% | -15% | -12% | -15% | 15µM*
COc1ccc(COc2cc(-c3cccc(OC)c3)nc3ccc(NC(=O)c4ccc(OC)cc4)cc23)cc1 | 2.6µM* | 8% | 6% | -20% | -8% | 3.3µM*
CCOc1ccc(NC(=O)CC2CC(C)(C)OC2=O)cc1 (stereo not given) | -1% | 0% | 0% | -1% | -21% | -9%
Cc1ccc2nc(-c3cccnc3)c(Nc3ccccc3C)n2c1 | 16µM* | -1% | -17% | -2% | 0% | ?
CC1Cc2cc(S(=O)(=O)N3CCN(c4ccc(Cl)cc4)CC3)ccc2N1C(=O)C1CC1 (stereo not given) | 16µM* | 0% | -8% | -19% | 3% | 13µM*
CC(C)c1ccc(Nc2nc(Nc3ccc(Cl)cc3)nc(N3CCOCC3)n2)cc1 | ? | 0% | 6% | . | . | 11µM*
Cc1cccc(N2CCN(C(=O)COc3cccc4c3OC(C)(C)C4)CC2)c1C | ? | 3% | -8% | ? | ? | ?
C1=C(c2sc3ccccc3c2-c2ccc(OCCN3CCOCC3)cc2)CCCC1 | ? | 4% | -3% | -7% | 1% | ?
COc1cccc(CNc2nc(NCC3CC3)nc3ccsc23)c1OC | 9.2µM* | . | . | . | -11% | 15µM*
OC1CCN(Cc2nc(Cc3ccccc3Cl)no2)CC1 | -4% | 0% | -11% | 0% | -11% | -8%
CC(C)c1ccc(NC(=O)CN2C(=O)CSc3ccc(S(=O)(=O)N4CCCC4)cc32)cc1 | 16µM* | 3% | 12% | -15% | . | 16µM*
CC(C)Oc1ccc(CN2CCC2(C)C(=O)Nc2cccc3cccnc23)cc1 (stereo not given) | 18µM* | . | . | . | -1% | ?
CCOc1cc(S(=O)(=O)N2CC=C(c3ccc(F)cc3)CC2)c(OCC)cc1-n1cnnn1 | 15µM* | 1% | -10% | -9% | 0% | 10µM*
Cc1cc(C)cc(-n2c(SCC(N)=O)nc3c(oc4ccccc43)c2=O)c1 | ? | 7% | 7% | 0% | . | 15µM*
C=CCN1CCN(C(CCC)c2nnnn2Cc2ccco2)CC1 (stereo not given) | 3% | 3% | -15% | -2% | 5% | -10%
